Bioassay records deposited in PubChem BioAssay by several laboratories.
Mcl1 Bid PPI: Mcl-1/Bid binding inhibitors, primary screen, biochemical, TR-FRET, 1536-well; AID 1021, 2008; 0.97% of 220,000 active; TR-FRET Mcl-1/Bid-Dy647 peptide binding; inhibition, % at 21.7 µM; Induced myeloid leukemia cell differentiation protein Mcl-1 (Homo sapiens), Q07820;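 active means compounds that cut the binding signal by more than half at the single screening dose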;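 further: His-tagged Mcl-1 with europium anti-His antibody binding Bid BH3 peptide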
Bim-Mcl-1: inhibitors of Bim peptide binding to Mcl-1, primary screen, biochemical, bead-based flow cytometry, multiplex | Induced myeloid leukemia cell differentiation protein Mcl-1 (Homo sapiens), Q07820 | inhibition, % at 10 µM | Bim peptide-Mcl-1 binding | 0.1% of 190,000 active; in the data active means inhibition above about 40%
14-3-3 Bad PPI: inhibitors of 14-3-3 zeta/Bad binding, primary screen, biochemical, TR-FRET, bovine 14-3-3 zeta; 14-3-3 protein zeta/delta (Bos taurus), P63103; TR-FRET 14-3-3zeta/Dy647-pBad peptide displacement, 1 h; inhibition, % at 21.7 µM; 0.71% of 220,000 active;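 active means inhibition above about 70%, limit read from the data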
Target sequence (P63103 whole entry, looked up): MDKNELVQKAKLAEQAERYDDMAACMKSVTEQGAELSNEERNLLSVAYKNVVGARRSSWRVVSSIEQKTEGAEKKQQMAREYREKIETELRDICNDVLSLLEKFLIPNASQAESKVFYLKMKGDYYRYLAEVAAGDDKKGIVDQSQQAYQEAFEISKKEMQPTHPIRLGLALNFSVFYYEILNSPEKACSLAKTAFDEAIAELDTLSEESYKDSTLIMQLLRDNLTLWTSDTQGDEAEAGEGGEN
Mcl1 Noxa PPI: Mcl-1/Noxa binding inhibitors, primary screen, biochemical, TR-FRET, 1536-well; Induced myeloid leukemia cell differentiation protein Mcl-1 (Homo sapiens), Q07820; TR-FRET Mcl-1/Noxa peptide binding, 2 h; inhibition, % at 21.7 µM; 1.5% of 220,000 active;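 active means compounds that cut the protein-peptide binding signal by more than 50% relative to plate controls in a single-dose test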;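 further: His-tagged Mcl-1 with rhodamine Noxa BH3 peptide and terbium anti-His antibody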
NCF1 inh: p47phox/p22phox peptide binding inhibitors, primary screen, biochemical, uHTS, NADPH oxidase regulatory subunit. inhibition, % at 24.7 µM. AID 1274, 2008. fluorescence polarization, 2 h. 0.53% of 220,000 active;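 active means inhibition above about 30%, limit read from the data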
Target sequence (P14598 whole entry, looked up): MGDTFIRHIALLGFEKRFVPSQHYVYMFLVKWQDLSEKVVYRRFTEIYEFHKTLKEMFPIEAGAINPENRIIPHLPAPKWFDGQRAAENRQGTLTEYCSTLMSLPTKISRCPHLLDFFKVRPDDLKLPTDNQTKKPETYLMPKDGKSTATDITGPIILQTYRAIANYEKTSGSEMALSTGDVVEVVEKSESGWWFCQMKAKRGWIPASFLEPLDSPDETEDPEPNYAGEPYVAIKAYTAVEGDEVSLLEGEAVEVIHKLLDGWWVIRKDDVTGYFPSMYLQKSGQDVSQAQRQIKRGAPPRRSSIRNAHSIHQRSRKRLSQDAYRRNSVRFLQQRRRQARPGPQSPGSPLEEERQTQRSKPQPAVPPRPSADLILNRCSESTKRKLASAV
Numbers stand for hits; . = inactive; / = no result given; [ ] = another dose, or the depositor's remark. A selection: hits, their analogues and other compounds. The true share with any hit is near 3.2%.

SMILES | Mcl1 Bid PPI | Bim-Mcl-1 | 14-3-3 Bad PPI | Mcl1 Noxa PPI | NCF1 inh
O=C(CSc1nc2ccccc2c(=O)n1-c1ccccc1)N1CCc2ccccc21 | . | . | . | . | 50
N/C(=N\N=C\c1ccc(Br)o1)c1nonc1N | . | / | . | . | .
COc1cccc(C(c2nnnn2Cc2ccc(F)cc2)N2CCC(C(N)=O)CC2)c1OC (centres undefined) | . | . | 77 | . | .
C(=C\c1ccco1)/c1ccc2ccccc2n1 | . | / | . | 74 | .
COc1ccc(CCNC(=O)c2ccc(Cl)cc2Cl)cc1OC | 82.5 | . | . | . | .
COc1ccc(CN2C(=O)/C(=C/c3ccc(-c4ccc(Cl)c(C(=O)O)c4)o3)SC2=S)cc1 | 99 | . | 77 | 92 | .
CCCn1c(C)cc(-c2csc(N)n2)c1C | . | . | 74 | . | .
C#CCOCCOCCOCCNc1nc(N2CCN(C(=O)[C@H]([C@@H](C)CC)n3cc([C@@H](N)CC(C)C)nn3)CC2)nc(N2CCN(C(=O)[C@H](Cc3ccc(O)cc3)n3cc([C@@H](N)CC(C)C)nn3)CC2)n1 | 60 | . | . | . | /
CC(=O)c1sc(C(=O)O)c(-c2ccco2)c1-c1ccco1 | . | / | . | . | .
CC(CC1C(C#N)=C(N)OC2=C1C(=O)CCC2)c1ccccc1 (centres undefined) | 60.2 | . | . | . | .
O=C(N/N=C1/CCSC1)c1cc(Br)ccc1O | . | . | . | . | .
O=C(CN1CCN(c2ccc(O)cc2)CC1)Nc1cc(S(=O)(=O)N2CCCC2)ccc1Cl | . | . | . | 57 | .
CC(NC(=O)NC1CCCCC1)C(c1cccs1)N1CCN(c2ccccc2)CC1 (centres undefined) | 92 | . | . | . | .
Cc1ccc(CNc2oc(C)nc2C#N)cc1 | . | . | 89 | . | .
O=C(Nc1ccccn1)c1cccs1 | . | . | . | . | .
NNC(=O)COc1ccccc1F | . | 47 | . | . | .
Cc1ccc(C(=O)Nc2ccc(N3CCOCC3)nc2N2CCOCC2)cc1 | . | / | . | . | .
N#CCC(CNc1ncc(C(F)(F)F)cc1Cl)OC(=O)c1ccc(Cl)cc1Cl (centres undefined) | . | . | . | . | .
O=C(CN1C(=O)NC2(CCCCC2)C1=O)Nc1ccc(F)cc1 | . | . | . | . | .
CCOC(=O)NC(O)C(=O)c1ccc(F)cc1 (centres undefined) | . | . | . | . | .
COC(=O)c1cnc(SCc2ccc(Cl)cc2)n1C | . | . | . | . | .
O=[N+]([O-])c1ccc(-c2c[nH]c(=S)[nH]2)cc1 | . | / | . | 95 | .
O=C(OCC(=O)N1CCN(C(=O)c2ccco2)CC1)c1cc(-c2ccc(Cl)c(Cl)c2Cl)nc2ccccc12 | . | . | . | . | 37
Cc1ccc(NC(=O)/C(CN(C)C)=N\O)cc1 | . | . | 93[fluorescence artefact?] | . | .
COC(=O)c1onc(-c2c(Cl)cccc2Cl)c1C(=O)OC | . | / | . | . | 46.6
SMILES | Mcl1 Bid PPI | Bim-Mcl-1 | 14-3-3 Bad PPI | Mcl1 Noxa PPI | NCF1 inh
c1ccc2[nH]c(CN3CCOCC3)nc2c1 | 98 | . | . | . | .
O=C(c1ccco1)N1C(=O)c2cccc3cccc1c23 | . | . | . | . | 150
CCOc1cc(CN2CCSCC2)ccc1O | . | . | 74 | . | .
COc1ccc(N(CCC(=O)O)S(=O)(=O)c2ccc(C)cc2C)cc1 | . | . | . | . | .
O=C(Nc1cccc(Cl)c1)c1cc(N=Nc2ccc([N+](=O)[O-])cc2Cl)ccc1O | 100.2 | / | . | 108.8 | .
CC(=O)c1sc(-c2ccc(Cl)cc2)cc1N | 56 | / | . | . | .
COc1ccc2sc(N3C(=O)CC(Cc4cccc(C)c4)C3=O)nc2c1 (centres undefined) | . | . | 88 | . | .
CS(=O)(=O)N(CC(=O)N1CCN(c2ccccc2)CC1)c1cccc(Br)c1 | . | . | . | . | 35
Cc1ccccc1NC(=S)N/N=C/c1ccc(O)cc1O | . | / | . | 60 | .
CC(C)[C@H](NC(=O)C1(c2ccccc2)CCN(C(=O)OC(C)(C)C)CC1)C(=O)O | . | . | . | . | 58
CC1CC2(NC(=O)NC2=O)C(C)CN1C (centres undefined) | . | . | . | . | .
COC(=O)N/N=C/c1cc(N=Nc2ccccc2)ccc1O | . | / | . | . | .
O=C(CNCC1CCCO1)Nc1ccccc1N1CCCCCC1 (centres undefined) | . | . | 82 | . | .
Cn1c(N)c(C#N)c2c(c1=S)CSC(C)(C)C2 | . | . | . | . | .
COC(=O)Cn1c(=NC(=O)c2nc3ccccc3s2)sc2cc(S(C)(=O)=O)ccc21 | . | . | . | . | .
Cc1ccccc1Nc1c(F)c(F)c(F)c(F)c1C(=O)O | . | . | . | . | .
COC(=O)c1ccncc1C(=O)Nc1ccc(F)cc1 | . | . | . | . | .
Cc1ccc(-c2nnc(N3CC(C)OC(C)C3)c3ccccc23)cc1 (centres undefined) | 91 | . | 75 | . | .
CCN(CC(=O)NCc1ccccc1Cl)CC(=O)Nc1c(F)cccc1F | . | / | . | . | .
N#C/C(=C\c1ccc(C#N)cc1)C(=O)c1ccccc1 | . | / | . | . | .
Cc1ccc(N2CC(C(=O)Nc3nccs3)CC2=O)cc1Cl (centres undefined) | . | . | . | . | .
COc1ccccc1CNC(=O)C1CC(c2ccc([N+](=O)[O-])cc2)=NO1 (centres undefined) | . | . | . | . | .
O=C(Nc1ccc(N2CCCCC2)c(Cl)c1)c1ncn[nH]1 | . | . | . | . | .
CCSc1nnc(CNC(=O)C23CC4CC(CC(C4)C2)C3)n1C1CCCCC1 | . | . | . | . | .
C#CCOCCOCCOCCNc1nc(N2CCN(C(=O)C(Cc3cc4ccccc4[nH]3)n3cc(C(N)Cc4ccc(O)cc4)nn3)CC2)nc(N2CCN(C(=O)C(Cc3cc4ccccc4[nH]3)n3cc(C(N)Cc4ccc(O)cc4)nn3)CC2)n1 (centres undefined) | . | . | . | . | 65
SMILES | Mcl1 Bid PPI | Bim-Mcl-1 | 14-3-3 Bad PPI | Mcl1 Noxa PPI | NCF1 inh
CN(C)C(=O)CSc1nnc([C@H](Cc2ccccc2)NC(=O)OC(C)(C)C)o1 | . | / | . | . | .
CN(CC(=O)Nc1cccnc1)S(=O)(=O)c1ccccc1 | 63.5 | . | . | . | .
COc1ccc(-c2[nH]c(-c3ccc(C(=O)O)cc3)nc2-c2ccccc2)cc1 | . | . | . | . | .
Cc1ccc(CNc2oc(-c3ccco3)nc2C#N)cc1 | . | . | . | . | .
CC(=O)NC1C(=O)N=C(SCC(=O)NC(C)c2ccccc2)NC1=O (centres undefined) | 56 | . | . | . | .
CC(=O)c1cnc2ncnn2c1C | . | . | . | . | .
N#Cc1nnn(-c2ccc(Cl)cc2)c1N | . | . | . | . | .
